# From PubChem BioAssay AID2685 (National Center for Advancing Translational Sciences (NCATS), 2010)
# Hit rate of the full screen: of about 320,000 compounds, about 2,100 (0.66%) were called active. Inconclusive results (about 53%) are left out. Calls come from the whole dose curve; as a rule, active = well fitted inhibition curve with a large enough effect in the signal ratio, with a control signal flat (not every such curve was filed as active); inconclusive = small, poorly fitted or top-dose-only effect, or effect the other way, or a change in a side signal; inactive = flat fitted curve, though single readings scatter; the % refers to the signal ratio. The full list was thinned out, with actives kept by preference.
# Assay: qHTS Assay for Lipid Storage Modulators in Drosophila S3 Cells;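 for cell number change: cells counted by Cell Tracker Red CMTPX staining in the red channel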; for lipid storage change, negative = inhibition: % is set by controls: 0 for no effect and ±100 for the full control effect
# Conditions: BODIPY lipid droplet fluorescence, 18-24 h, cells fed with added oleic acid; cell number change: measured here: cell count max response; series mostly up to 46.1 µM; lipid storage change, negative = inhibition: at the top concentration
# Outline: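 Drosophila S3 cells got compounds at several concentrations plus oleic acid (400 uM solution). Laser-scanning cytometry with 488 nm excitation read lipid droplets at 500-530 nm and cells at 575-640 nm. Percent activity was relative to 20 uM Triacsin C.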
# Potency is the fitted concentration of half-maximal effect.
Structure (SMILES),"lipid storage change, negative = inhibition",cell number change,outcome,Potency
O=[N+]([O-])c1ccc2c(c1)c1ccccc1n2CCO,-5.42% (inactive),0.129%,,
CN(C)S(=O)(=O)N1CCN(S(=O)(=O)N2CCOCC2)CC1,0.943% (inactive),6.09%,,
CCOC(=O)C1=C(C)NC(C)=C(C(=O)OCC)C1C(=O)OCC(=O)NC1(C#N)CCCCC1,18.2% [at 0.0737 µM] (inactive),,,
CCc1noc(C)c1C(=O)Nc1cccc2ncccc12,,-8.65%,,2.31 µM (active)
CCCCC1C(=O)CC[C@H]2[C@@H]1CC(=O)[C@@H]2C/C=C\CCCC(=O)O (stereo partly drawn),,-6.62%,,9.2 µM (active)
COc1ccc(CCNS(=O)(=O)c2ccc(Cl)cc2)cc1OC,,-15.3%,,1.64 µM (active)
C=CCN1C(=O)C2(OCCCO2)c2ccccc21,-18.8% (inactive),7.72%,,
CC(C)c1ccc(/C=N/NC(=O)CC(=O)NC2CCCCC2)cc1,20.4% (inactive),0.119%,,
COc1ccc(C2CC(=O)N(CC(=O)NCC3CCCO3)c3ccccc3S2)cc1 (stereo not drawn),5.52% (inactive),0.213%,,
COc1ccc(/C=C2\SC(=Nc3ccccc3OC)NC2=O)cc1,13% (inactive),-11.5%,,
COc1ccccc1C(CC(=O)Nc1ccc(C)c(C)c1)c1ccc(OC(C)C)cc1 (stereo not drawn),-0.923% (inactive),11.9%,,
O=C(CN1CCCCCC1)Nc1cccc(NC(=O)CN2CCCCCC2)c1,-3.29% (inactive),-11.3%,,
C=CCn1c(SCc2nc3sc(C(=O)O)c(C)c3c(=O)[nH]2)nnc1-c1ccccc1,3.05% (inactive),-15.1%,,
Cc1ccc(CCN=c2c([N+](=O)[O-])nn(-c3ccccc3)n2O)cc1,,,inactive,
Cc1nc(SCC(=O)c2ccc(Cl)cc2)c([N+](=O)[O-])[nH]1,,-28.5%,inactive,
CCN(CC)CCn1c2ccccc2c2nc3ccc([N+](=O)[O-])cc3cc21,14.4% (inactive),8.11%,,
CCNS(=O)(=O)c1ccc(Br)c(OC)c1,,-59.3%,,25.9 µM (active)
Cc1ccccc1CS(=O)(=O)CCC(=O)NCc1ccccn1,-5.48% (inactive),-19.8%,,
Cc1cc(Cn2nc(-c3ccccc3)cc2C(=O)NCC2CC2)on1,-21.7% (inactive),-12.8%,,
COc1ccccc1OCC(=O)Nc1ccccc1C(=O)N1CCCCC1,-14.5% (inactive),,,
Cc1ccc(Nc2nc(N)nc(CN3CCN(C)CC3)n2)cc1C,2.99% (inactive),7.98%,,
O=C(Nc1cccc2ccccc12)c1onc2c1CCCC2,,,inactive,
CS(=O)(=O)Nc1cccc(C2=NN(S(=O)(=O)c3ccccc3)C(c3ccco3)C2)c1 (stereo not drawn),0.748% (inactive),-5.75%,,
COc1cccc(/C=C2/C(=O)NN(c3ccccc3)C2=O)c1,1.13% (inactive),0.215%,,

Structure (SMILES),"lipid storage change, negative = inhibition",cell number change,outcome,Potency
O=C(Nc1ccccn1)c1ccc(Cl)c(S(=O)(=O)N2CCOCC2)c1,-1.8% (inactive),13.7%,,
COc1ccc2c(C)cc(N3CCCCCC3)nc2c1,28.5% (inactive),23.5%,,
COc1ccc(OCC(=O)N2CC3(C)CC2CC(C)(C)C3)cc1 (stereo not drawn),,,inactive,
COc1ccc(CNC(=O)c2cc(C3CC3)nc3c2cnn3C(C)C)cc1OC,,1.25%,,11.6 µM (active)
Cc1ccccc1NC(=O)CCC(=O)OCCCC(F)(F)C(F)(F)F,20.7% (inactive),12.7%,,
O=C(/C=C/c1ccco1)N(Cc1ccccc1F)C1CCS(=O)(=O)C1 (stereo not drawn),23.1% (inactive),19.4%,,
O=C1CCCC(=O)N1c1ccc(N2CCN(c3ccccc3)CC2)c([N+](=O)[O-])c1,6.96% (inactive),-1.18%,,
Cc1ccc(N=Nc2ccc3ccccc3c2O)cc1,,1.47%,,0.058 µM (active)
Cc1cc(=O)n2nc(N3CCCC(C(=O)NCc4ccccc4)C3)sc2n1 (stereo not drawn),14.6% (inactive),-4.61%,,
CCCC(C)n1[nH]c(=O)cc1N (stereo not drawn),2.48% (inactive),0.134%,,
COc1ccc(OCc2nc3ccc(S(=O)(=O)Nc4ccccc4Cl)cc3[nH]2)cc1,0.493% (inactive),18.1%,,
Cn1c(Cn2c(=O)sc3ccccc32)nnc1SCC(N)=O,,4.82%,inactive,
Cn1cc(CNC(=O)c2ccc(OC3CCN(Cc4ccccn4)CC3)cc2)cn1,,,inactive,
CC(=O)c1cccc(NC(=O)N2CCCCCC2)c1,,-8.42%,inactive,
O=C(CSc1nc2ccccc2s1)N1c2ccccc2Sc2ccccc21,-19.3% (inactive),-7.47%,,
CC(C)(C)OC(=O)NC(Cc1ccccc1)C(=O)NCCCC(=O)O (stereo not drawn),-11.2% (inactive),-14.4%,,
Cc1cccc(C)c1NC(=O)N1C2CCC1CC(O)(c1cccnc1)C2 (stereo not drawn),0.613% (inactive),9.99%,,
CN(C)C(=O)N1CCN(C(=O)N2CCOCC2)CC1,0.227% (inactive),3.54%,,
Cc1csc(NC(=O)CSc2nc(C(C)C)nc3ccccc23)n1,,6.52%,,7.31 µM (active)
O=[N+]([O-])c1ccc(S(=O)(=O)NCCc2ccncc2)cc1,11.3% (inactive),17.1%,,
C=CCN1C(=O)/C(=C\c2ccc(Cl)cc2)N=C1SCC(=O)NC1CCCCC1,,1.87%,inactive,
CCOc1nc(-c2ccccc2)ccc1-c1noc(-c2ccco2)n1,4.86% (inactive),-9.76%,,
CCCNc1ccc(S(=O)(=O)N(CC)CC)cn1,-12.3% (inactive),5.83%,,
COc1ccccc1C(=O)C1CCCN(Cc2cccc3nccnc23)C1 (stereo not drawn),-3.26% (inactive),15%,,

Structure (SMILES),"lipid storage change, negative = inhibition",cell number change,outcome,Potency
COC(=O)c1sccc1NC(=O)CC1C(=O)NCCN1C(=O)c1c(F)cccc1Cl (stereo not drawn),4.81% (inactive),12.2%,,
CCc1nc(SCC(=O)NCc2ccccc2)c2c(=O)n(C)c(=O)n(C)c2n1,25.2% (inactive),,,
CSC1=NCCN1S(=O)(=O)c1ccc2ccccc2c1,3.31% (inactive),1.31%,,
CCOC(=O)c1ccc(NC(=O)c2nc[nH]c2C(=O)N[C@@H](Cc2ccccc2)C(=O)OC(C)(C)C)cc1,,-20.1%,,18.4 µM (active)
COc1ccccc1NC(=S)NCc1ccc(Cl)cc1,12.7% (inactive),8.81%,,
O=C(Nc1cccc(O)c1)C(=O)Nc1ccccn1,,0.58%,inactive,
O=C(Nc1ccccc1NC(=O)c1ccco1)c1ccco1,5.64% (inactive),-11%,,
COc1ccc(C/C(N)=N/n2cnnc2)cc1Cl,,,inactive,
O=C(OCc1cc(Cl)ccc1OC(F)F)c1cccnc1,8.44% (inactive),13.9%,,
O=C(O)c1cccnc1C(=O)O,2.1% (inactive),-2.7%,,
O=C(CS(=O)(=O)c1ccccc1)Nc1nnc(-c2cccs2)o1,-5.63% (inactive),3.1%,,
C/C(=N\NC(=O)c1cccc(S(=O)(=O)N2CCOCC2)c1)c1ccc(OC(F)F)cc1,24.9% (inactive),8.64%,,
Cc1nc2n(n1)C(c1ccccc1)C1=C(CC(c3ccco3)CC1=O)N2 (stereo not drawn),,,inactive,
COc1ccc(C(C)=O)cc1CN1C(=O)NC2(CCCCCCC2)C1=O,,6.34%,inactive,
CC(C)[C@H](NS(=O)(=O)c1ccccc1)C(=O)OCn1nnc2ccccc2c1=O,-13.3% (inactive),,,
CCN(C(=O)COC(=O)c1cnc(C)cn1)C1CCCCC1,13.1% (inactive),18.1%,,
CCCCOc1ccc(C(=O)N=c2sccn2C)cc1OC,-21.4% (inactive),-1.16%,,
O=C(NCCCO)c1ccc2[nH]c3ccccc3c2c1,26.1% (inactive),-15.6%,,
CCOc1ccc(CCNC(=O)c2ccccc2OCc2c(C)noc2C)cc1OCC,,4.08%,inactive,
COc1ccccc1NS(=O)(=O)c1ccc(C(=O)NCC(c2ccco2)N(C)C)cc1 (stereo not drawn),12.6% (inactive),-9.2%,,
CC(=O)c1ccc(NC(=O)CCNS(=O)(=O)c2cccc3nonc23)cc1,,,,23.1 µM (active)
O=C(NCc1ccccc1)c1ccc(Cl)nc1,3.79% (inactive),10%,,
CN(C)C(=O)Cn1cc(S(=O)(=O)Cc2ccccc2)c2ccccc21,,-2.09%,,0.651 µM (active)
Cc1ccc(CNC(=O)C(NS(=O)(=O)c2cccs2)C(C)C)cc1 (stereo not drawn),20.5% (inactive),20.4%,,

Structure (SMILES),"lipid storage change, negative = inhibition",cell number change,outcome,Potency
COc1ccc(/C=C/C(=O)N2CCN(c3ccccc3)CC2)cc1S(=O)(=O)N1CCOCC1,21.1% (inactive),,,
O=C(Oc1ccccc1)c1ccccc1OS(=O)(=O)c1ccccc1,,,,0.517 µM (active)
CC(=O)NCC(=O)N(Cc1ccco1)C1(C(=O)NC2CCCC2)CCCCC1,1.93% (inactive),17.4%,,
O=C(NCC1OCCCN1S(=O)(=O)c1cc(F)ccc1F)C(=O)NC1CCCCCC1 (stereo not drawn),,3.2%,,4.61 µM (active)
COc1ccc(NC(=O)C2CCN(S(=O)(=O)c3cccc4cccnc34)CC2)cc1OC,-9.44% (inactive),-22.5%,,
COc1ccc(C(CCN2CCCC(C)C2)c2c(OC)cc(OC)c3c(C)cc(=O)oc23)cc1 (stereo not drawn),0.351% (inactive),7.77%,,
CCSc1nnc2c(n1)[nH]c1c(C)cccc12,,-28.9%,,20.6 µM (active)
CCC(CC)C(=O)N(c1ccc(F)cc1)C1C=CS(=O)(=O)C1 (stereo not drawn),21.6% (inactive),-1.72%,,
CCCc1nnc(NC(=O)CS(=O)(=O)c2ccccc2)s1,2.43% (inactive),-20%,,
Cc1ccc(N=Nc2ccc(C)cc2NC(=O)Nc2ccccc2F)cc1,,4.52%,inactive,
O=C(NCCOc1nc(N2CCCCC2)nc(N2CCOCC2)n1)Nc1ccccc1,,-5.19%,,0.731 µM (active)
Cc1ccc(S(=O)(=O)N/N=C\C=C\c2ccccc2)cc1,7.89% (inactive),,,
COCCn1c(SCC(=O)Nc2cc(C)on2)nc2c(c1=O)SC(C)C2 (stereo not drawn),15.1% (inactive),9.04%,,
CSCC(=O)N1CCCC(CO)(CCCc2ccccc2)C1 (stereo not drawn),20.8% (inactive),-13.7%,,
CSCCC(=O)NC1CC(C)(C)Cc2c1cnn2-c1ccccc1C (stereo not drawn),11.4% (inactive),13.5%,,
O=C(O)/C=C/C(=O)NC1CCC(CC2CCC(NC(=O)/C=C/C(=O)O)CC2)CC1 (stereo not drawn),5.98% (inactive),16.5%,,
CN(C)C(CNC(=O)c1ccc(S(=O)(=O)Nc2ccccc2)cc1)c1ccco1 (stereo not drawn),13% (inactive),14.1%,,
O=C(Nc1cccc(C(F)(F)F)c1)Oc1ccc(Cl)c2cccnc12,,-22.5%,,8.2 µM (active)
CCCCc1nc(C(N)=O)c2[nH]c(=O)n(-c3ccc(OC)c(OC)c3)c2n1,,,inactive,
COc1ccc(CC(NC(C)=O)C(=O)NC2CCN(C(=O)c3cccc(Cl)c3)CC2)cc1OC (stereo not drawn),-3.02% (inactive),-1.21%,,
N=c1c(C(=O)NCc2ccco2)cc2c(=O)n3ccccc3nc2n1C1CCCC1,,10.3%,,0.651 µM (active)
CCOC(=O)CSc1ccc(S(=O)(=O)N(CC)CC)cc1[N+](=O)[O-],5.13% (inactive),15.5%,,
